The record followed here is PubChem BioAssay (NCATS).

Experiment [1] is described as follows: qHTS for Inhibitors of the Functional Ribonucleoprotein Complex (vRNP) of Lymphocytic Choriomeningitis Arenaviruses (LCMV): Viability assay - alamar blue signal for LCMV Primary Screen (AID 1347085; calls by dose curve; tested in HEK293 reporter line; note: nearly all actives have a fitted effect of over 80% in size; note: potency is the fitted concentration of half-maximal effect). On the technique in general: In qHTS, concentration-response curves come from the screen itself.
The nature of experiment [2]: qHTS for Inhibitors of the Functional Ribonucleoprotein Complex (vRNP) of Lassa (LASV) Arenavirus: Viability assay - alamar blue signal for LASV Primary Screen (AID 1347083; calls by dose curve; tested in HEK293 reporter line; note: nearly all actives have a fitted effect of over 80% in size; note: potency is the fitted concentration of half-maximal effect).
Experiment [3] concerns the target Nucleoprotein (Lymphocytic choriomeningitis virus (strain Armstrong)) (UniProt P09992). As to the kind of experiment: qHTS for Inhibitors of the Functional Ribonucleoprotein Complex (vRNP) of Lymphocytic Choriomeningitis Arenaviruses (LCMV): LCMV Primary Screen - GLuc reporter signal (AID 1347086). For activity change, negative = inhibition: % is set by controls: 0 for no effect and ±100 for the full control effect. Note: nearly all actives have a fitted effect of over 70% in size. Note: potency is the fitted concentration of half-maximal effect.
A short description of experiment [4]: Confirmatory qHTS to identify inhibitors of SARS-CoV-2 cell entry (AID 1645844). Note: potency is the fitted concentration of half-maximal effect; nearly all actives have a fitted effect of over 45% in size. The procedure, abridged:
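Luminescence entry read-out after 48 h: spike-pseudotyped MLV particles (Wuhan-Hu-1, 19-aa C-terminal truncation) added to compound-pretreated (1 h) HEK293-ACE2 cells; Data were normalised to bald PP and spike PP wells.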

Experiment [5] is described as follows: Cytotoxicity counterscreen for inhibitors of SARS-CoV-2 cell entry (AID 1645845). Note: nearly all actives have a fitted effect of over 50% in size. Note: potency is the fitted concentration of half-maximal effect. The method in brief: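 ATP-content luminescence (ATPLite 1step, 15 min RT) read after 48 h compound exposure of Expi293F cells stably expressing human ACE2; normalized to cells-only wells and media-only wells.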
In general terms: Counterscreens check selectivity or assay interference.

Experiment [6] in a line: VSVG counterscreen qHTS to identify inhibitors of SARS-CoV-2 cell entry (AID 1645847). Note: potency is the fitted concentration of half-maximal effect; nearly all actives have a fitted effect of over 65% in size. The procedure, abridged: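 HEK293-ACE2 cells (Expi293F stably expressing human ACE2) were pretreated with compound for 1 h at 37 °C, then infected with MLV-based VSV-G pseudotyped particles for 48 h. Luciferase luminescence was normalized to VSV-G PP and bald PP wells.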
The target in experiment [7] is Alpha-galactosidase (Coffea arabica) (UniProt Q42656). In words: Counterscreen for Glucocerebrosidase Inhibitors: qHTS Assay for Coffee Bean alpha-Galactosidase at pH 4.5 (AID 957; active = well fitted curve in the direction sought with a large enough effect; an effect the other way counts as inactive or inconclusive;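 note: plate controls were enzyme alone for no effect and no enzyme for full effect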). The method in brief:
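Fluorogenic qHTS at pH 4.5 (citrate buffer with Tween-20): 2 nM enzyme, 80 uM 4-MU-alpha-galactoside substrate, compound titrated 0.7 nM to 77 uM, 20 min room temperature. Glycine/NaOH stop; 4-MU read Ex 365/Em 440; Hill-equation AC50 against no-enzyme and enzyme controls.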

The target is the same in experiment [8]. In words: Counterscreen for Glucocerebrosidase Inhibitors: qHTS Assay for Coffee Bean alpha-Galactosidase at pH 5.9 (AID 998; active = well fitted curve in the direction sought with a large enough effect; an effect the other way counts as inactive or inconclusive;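 note: plate controls were uninhibited enzyme for no effect and no-enzyme basal signal for full effect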). The method in brief: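 Fluorogenic 4-MU substrate hydrolysis, 80 uM substrate and 2 nM coffee bean alpha-galactosidase, pH 5.9 citrate buffer, 20 min at room temperature, then NaOH/glycine stop. Titration 0.7 nM–77 uM, normalized to no-enzyme and enzyme controls, AC50 via Hill equation.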

Experiment [9] can be described thus: Inducers of the Endoplasmic Reticulum Stress Response (ERSR) in human glioma: Validation (AID 504836; active = well fitted curve in the direction sought with a large enough effect; an effect the other way counts as inactive or inconclusive; note: 0% is about no effect). The procedure, abridged:
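ERSR induction read as luciferase luminescence (Bright-Glo, 10 min at room temperature) in stably transfected human U87-MG glioma cells exposed to compounds for 16 h, using GRP78 as sensor.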

A short description of experiment [10]: Confirmatory qHTS for VERO E6 Cytotoxicity Assay: Counterscreen for SARS-CoV-2 CPE Assay (AID 1508605). Note: potency is the fitted concentration of half-maximal effect; nearly all actives have a fitted effect of over 60% in size.
A short description of experiment [11]: Primary qHTS to identify inhibitors of SARS-CoV-2 cell entry (AID 1645846). Note: nearly all actives have a fitted effect of over 45% in size. The note with it: activity change, negative = inhibition: at 57.1 µM (top of the series) unless noted. The procedure, abridged:
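Luminescence readout (Bright-Glo luciferase) 48 h after pseudoparticle addition. HEK293-ACE2 cells, 1500/well; compound pre-incubation 1 h; Normalized to spike PP and bald PP.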

Experiment [12] can be described thus: qHTS profiling of the MIPE4 collection as inhibitors of Plasmodium falciparum (3D7) proliferation (AID 743344; call rule not given here;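 note: scaled between DMSO vehicle wells and 0.29 µM artemisinin as full inhibition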). The settings on record: P. falciparum 3D7 in erythrocytes, SYBR Green DNA fluorescence, 72 h; at 28.5 µM (top of the series) unless noted. The method in brief:
(§1)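 Parasite DNA was quantified by SYBR Green I fluorescence (ex 485, em 535 nm) after overnight lysis in saponin/Triton buffer at room temperature. Cultures at 0.3% parasitemia and 2.5% hematocrit were first exposed to compound for 72 h at 37 C; signals were normalised to artemisinin (0.29 uM) and vehicle wells.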

Experiment [13] can be described thus: qHTS profiling of the MIPE4 collection as inhibitors of Plasmodium falciparum (DD2) proliferation (AID 743345; call rule not given here). The settings on record: P. falciparum Dd2 in erythrocytes, SYBR Green DNA, 72 h; at 28.5 µM (top of the series) unless noted. The method in brief:
as §1

Experiment [14] deals with Peroxisome proliferator-activated receptor delta (Homo sapiens) (UniProt Q03181). As to the kind of experiment: qHTS assay for small molecule agonists of peroxisome proliferator-activated receptor delta signaling (AID 588534).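 Note: 0% = DMSO basal wells and 100% = positive control agonist at 10 µM.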 The method in brief: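 Agonist-mode beta-lactamase reporter readout (CCF4 dye, 2 h at RT) after 18 h at 37 °C exposure to a titration; Hill-equation fitting gave EC50 and maximal response.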

Records with an inconclusive call do not appear. Calls of active or inactive are those of the source. Unless noted, calls come from the whole dose curve.

Chain of Alpha-galactosidase (Coffea arabica) (Q42656 whole entry, looked up): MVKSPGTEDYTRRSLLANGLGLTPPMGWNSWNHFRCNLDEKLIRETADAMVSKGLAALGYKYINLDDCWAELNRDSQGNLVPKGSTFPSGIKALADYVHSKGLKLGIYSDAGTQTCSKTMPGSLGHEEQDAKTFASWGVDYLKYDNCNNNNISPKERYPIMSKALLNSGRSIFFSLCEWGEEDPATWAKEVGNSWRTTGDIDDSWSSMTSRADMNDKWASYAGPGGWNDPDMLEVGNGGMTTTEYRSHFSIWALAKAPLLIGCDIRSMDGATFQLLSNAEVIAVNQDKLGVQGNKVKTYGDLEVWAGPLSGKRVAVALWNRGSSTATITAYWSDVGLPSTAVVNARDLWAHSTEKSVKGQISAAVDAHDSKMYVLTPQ
Chain of Nucleoprotein (Lymphocytic choriomeningitis virus (strain Armstrong)) (P09992 whole entry, looked up): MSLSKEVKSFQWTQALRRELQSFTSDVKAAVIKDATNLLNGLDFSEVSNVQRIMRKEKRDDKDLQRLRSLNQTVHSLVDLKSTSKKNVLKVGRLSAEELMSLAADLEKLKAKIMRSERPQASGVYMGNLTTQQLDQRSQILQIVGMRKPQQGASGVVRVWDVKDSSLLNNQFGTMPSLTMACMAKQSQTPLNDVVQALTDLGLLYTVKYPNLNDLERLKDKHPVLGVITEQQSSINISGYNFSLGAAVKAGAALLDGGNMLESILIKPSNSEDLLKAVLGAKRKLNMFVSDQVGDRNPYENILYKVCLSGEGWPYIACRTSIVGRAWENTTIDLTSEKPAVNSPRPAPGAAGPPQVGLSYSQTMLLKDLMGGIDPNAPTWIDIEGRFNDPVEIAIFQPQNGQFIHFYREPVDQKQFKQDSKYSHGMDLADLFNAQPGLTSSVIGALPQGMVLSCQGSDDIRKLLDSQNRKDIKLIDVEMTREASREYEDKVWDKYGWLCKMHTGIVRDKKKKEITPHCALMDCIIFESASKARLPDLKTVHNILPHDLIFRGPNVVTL
Chain of Peroxisome proliferator-activated receptor delta (Homo sapiens) (Q03181 whole entry, looked up): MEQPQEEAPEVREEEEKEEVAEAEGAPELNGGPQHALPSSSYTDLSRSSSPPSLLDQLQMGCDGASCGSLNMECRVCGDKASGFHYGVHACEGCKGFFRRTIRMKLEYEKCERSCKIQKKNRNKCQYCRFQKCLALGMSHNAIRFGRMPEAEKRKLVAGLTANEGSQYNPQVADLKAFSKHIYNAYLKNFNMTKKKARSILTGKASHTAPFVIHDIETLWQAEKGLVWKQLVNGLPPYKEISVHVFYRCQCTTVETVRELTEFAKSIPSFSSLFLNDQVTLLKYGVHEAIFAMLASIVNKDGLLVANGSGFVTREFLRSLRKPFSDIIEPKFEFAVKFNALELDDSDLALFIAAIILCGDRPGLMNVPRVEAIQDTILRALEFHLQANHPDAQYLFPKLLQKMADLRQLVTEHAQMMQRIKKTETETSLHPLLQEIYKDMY

On to `O=C1OC[C@H](Cc2ccc3c(c2)OCO3)/C1=C\c1ccc2c(c1)OCO2`, for which the Potency entry in [1] was “inactive”.
As to `Cc1cc(C(=O)N2CCN(c3cccc(Cl)c3)CC2)n(-c2ccccc2)n1`, the Potency in [2] was 0.611 µM (active); in [3], 6.85 µM (active); in [4], 6.81 µM (active); in [6] it was 3.41 µM (active). The Potency entry in experiment [5] was “inactive”.
Consider `CN(C)N=Nc1nc[nH]c1C(N)=O`, for which the Potency in [2] is 17.2 µM (active). Besides, the Potency entry in [5] is “inactive”.
With `Cc1c(Cn2c(C)nc3c(C(=O)O)cc(N4CCOCC4)cc32)cccc1C(F)(F)F`, the Potency in [2] was 1.09 µM (active). For the same molecule, the Potency result in experiment [5] is “inactive”.
Regarding `COc1ccc(S(=O)(=O)Nc2cccnc2Nc2ccc(O)cc2)cc1`, the Potency in experiment [2] is 0.273 µM (active); in experiment [4], 1.21 µM (active).
With `O=C1NC(=O)c2cc(Nc3ccccc3)c(Nc3ccccc3)cc21`, the outcome in [7], in [8] and in experiment [9] was inactive. Also, in experiment [2], the Potency entry was “inactive”. The Potency in [10] was 11.2 µM (active).
On to `CNC1CCC(N(Cc2cccc(-c3ccncc3)c2)C(=O)c2sc3ccccc3c2Cl)CC1` (centres undefined), for which the results for the Potency in [2], in experiment [3] and in experiment [5] were 30.6 µM (active), 10.9 µM (active) and 31.6 µM (active), respectively.
On to `Cc1ccn(-c2ccc(-c3ncco3)cc2)c(=O)c1-c1ccc2nc(N)ncc2c1`, for which the Potency in experiment [2] is 3.43 µM (active). Moreover, the Potency entry in experiment [3], in experiment [5] and in experiment [11] was “inactive” each time.
In experiment [12], `CN(C)CCOc1ccc(C(=C(CCCl)c2ccccc2)c2ccccc2)cc1` returned a parasite growth, % of DMSO control of 67.8%. Also, the parasite growth remaining, % of DMSO control (lower = more inhibition) in [13] turned out to be 55.4%. In experiment [2], the Potency was 12.2 µM (active).
`COc1cc2ncnc(Nc3cccc(Br)c3)c2cc1OC`: the Potency in [2] is 0.344 µM (active). Moreover, the Potency entry in [5] was “inactive”. The activity change, negative = inhibition in experiment [11] was -19.5%.
Consider `CC(=O)O[C@@H]1[C@@H](O)C2OC3C=C(C)C(=O)[C@@H](O)[C@]3(CO)C1(C)C21CO1` (some centres undefined), for which the Potency in experiment [1] was 0.316 µM (active).
On to `C=C1C(=O)OC2CC3(C)OC3CCC(C)=CC(OC(C)=O)C12` (centres undefined), for which, in experiment [1], the Potency result was “inactive”.
As for `C#Cc1cccc(Nc2ncnc3cc(OCCOC)c(OCCO)cc23)c1`, the parasite growth remaining, % of DMSO control (lower = more inhibition) in experiment [13] was 36.9%. In addition, the Potency in [2] is 10.9 µM (active). Further, the Potency result in experiment [5] was “inactive”.
Take `C[C@]12CC[C@@H]3c4ccc(O)cc4CC[C@H]3[C@H]1CC[C@H]2O`: in experiment [14], the Potency entry was “inactive”. The Potency was 9.68 µM (active) in experiment [2] and 1.22 µM (active) in [3].
Turning to `C[C@@H]1CC=CC=CC=CC=C[C@@H](O[C@@H]2O[C@H](C)[C@@H](O)[C@H](N)[C@H]2O)C[C@@H]2O[C@](O)(C[C@@H](O)C[C@@H]3O[C@@H]3C=CC(=O)O1)C[C@H](O)[C@@H]2C(=O)O`, in [1], the Potency entry is “inactive”.
Regarding `Cc1c(NC(=O)OC[C@@H]2COCCN2)cn2ncnc(Nc3ccc4c(cnn4Cc4cccc(F)c4)c3)c12`, the Potency in experiment [2] is 1.22 µM (active); in experiment [10] it was 11.2 µM (active). Besides, in experiment [5], the Potency result is “inactive”.
As for `Cc1ccc(O)c(N=Nc2ccccc2)n1`, the call in experiment [7] and in experiment [8] was inactive.
